The term remaining activity denotes the signal under treatment as a percentage of the control signal.

This is an account of results in PubChem BioAssay AID602144 (Vanderbilt Specialized Chemistry Center, 2011).

“And” between values parts separate entries of the source, which are not always exact repeats. Equal values may be shown once. Unmarked numbers belong to inactive results. The source made the active and inactive calls. Cut-off read from the data, not from the text of the source: active = remaining activity below about 50%; inactive = the rest.

Chain of Phospholipase D1 (Homo sapiens) (Q13393 whole entry, looked up): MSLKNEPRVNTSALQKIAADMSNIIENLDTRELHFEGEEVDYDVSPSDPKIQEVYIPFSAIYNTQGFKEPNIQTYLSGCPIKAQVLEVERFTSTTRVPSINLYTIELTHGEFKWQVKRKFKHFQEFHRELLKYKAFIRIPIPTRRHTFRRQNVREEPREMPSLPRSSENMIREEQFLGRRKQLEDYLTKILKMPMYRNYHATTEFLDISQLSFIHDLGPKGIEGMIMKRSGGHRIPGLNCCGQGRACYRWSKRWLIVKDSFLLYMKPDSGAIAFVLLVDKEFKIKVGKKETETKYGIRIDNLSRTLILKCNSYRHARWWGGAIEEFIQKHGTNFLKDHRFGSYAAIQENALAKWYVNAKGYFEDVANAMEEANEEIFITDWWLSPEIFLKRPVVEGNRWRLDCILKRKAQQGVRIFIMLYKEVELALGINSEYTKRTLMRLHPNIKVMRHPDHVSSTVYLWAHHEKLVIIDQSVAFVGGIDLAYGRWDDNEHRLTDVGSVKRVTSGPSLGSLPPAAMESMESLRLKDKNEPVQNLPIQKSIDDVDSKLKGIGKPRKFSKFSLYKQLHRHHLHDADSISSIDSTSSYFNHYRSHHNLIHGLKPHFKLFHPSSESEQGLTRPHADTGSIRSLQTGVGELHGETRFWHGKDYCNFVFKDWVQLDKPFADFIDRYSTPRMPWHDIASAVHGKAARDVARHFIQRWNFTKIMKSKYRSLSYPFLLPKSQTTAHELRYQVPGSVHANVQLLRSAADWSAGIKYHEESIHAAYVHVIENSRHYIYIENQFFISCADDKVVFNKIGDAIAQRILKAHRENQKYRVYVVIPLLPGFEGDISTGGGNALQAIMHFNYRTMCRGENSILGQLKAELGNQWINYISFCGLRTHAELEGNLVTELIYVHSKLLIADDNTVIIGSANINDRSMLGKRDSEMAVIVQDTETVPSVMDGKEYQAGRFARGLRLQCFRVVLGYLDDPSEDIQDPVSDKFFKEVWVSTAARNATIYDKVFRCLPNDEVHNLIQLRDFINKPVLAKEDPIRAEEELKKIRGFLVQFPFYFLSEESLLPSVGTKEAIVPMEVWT
Chain of Phospholipase D1 (Homo sapiens) (Q13393 whole entry, looked up): as above

This assay has as its target Phospholipase D1 (Homo sapiens) (UniProt Q13393). The experiment in a line: PLD1 inhibitors in cells, Calu-1 cells, single concentration (AID 602144).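 Note: tested at 200 nM.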 To be noted: cellular PLD1 activity, stronger effect = lower value.
As for `O=C(NCCN1CCC2(CC1)C(=O)NCN2c1ccccc1)c1cc(-c2ccccc2)no1`, the remaining activity is 97.4%. Take `O=C(CCN1CCC2(CC1)C(=O)NCN2c1ccccc1)Nc1cnc2ccccc2c1`: the remaining activity was 123%. Next, `O=C(NCCN1CCC2(CC1)C(=O)NCN2c1ccccc1)C1C[C@H]1c1ccccc1` (stereo not given in full): 138%; `O=C(NCCN1CCC2(CC1)C(=O)NCN2c1ccccc1)c1cccc(Cl)n1`: 132%; `O=C(c1ccc2ccccc2c1)N1CC(N2CCC3(CC2)C(=O)NCN3c2ccccc2)C1`: 82.4%. Next, `O=C(NCCN1CCC2(CC1)C(=O)NCN2c1cccc(F)c1)c1cc(C(F)(F)F)ccc1C(F)(F)F`: 86.3%. Next, `O=C(NCCN1CCC2(CC1)C(=O)NCN2c1ccccc1)c1ncccc1F`: 110%. Turning to `O=C(NCCN1CCC2(CC1)C(=O)NCN2c1cccc(Cl)c1)c1ccc2ccccc2c1`, the remaining activity is 57.3%. In the case of `O=C(c1ccc2ccccc2c1)N1CCCC1CN1CCC(n2c(=O)[nH]c3ccccc32)CC1` (stereo not given), the remaining activity is 101% and 112%.

With `O=C(NCCN1CCC2(CC1)C(=O)NCN2c1cccc(Cl)c1)c1cc2cc(F)ccc2[nH]1`, the remaining activity was 58%. With `O=C(C1CC1c1ccccc1)N1CC(N2CCC3(CC2)C(=O)NCN3c2ccccc2)C1` (stereo not given) the figure was 94.4%; with `Cc1cccc(C(=O)NCCN2CCC3(CC2)C(=O)NCN3c2ccccc2)n1`, 123%. In the case of `O=C(NCCN1CCC2(CC1)C(=O)NCN2c1ccc(Cl)cc1)c1ccc2ccccc2c1`, the remaining activity is 103%. With `O=C1c2ccccc2C(=O)N1CCCN1CCC2(CC1)C(=O)NCN2c1ccccc1` the figure was 84.6%. Take `CC1(C)C(C(=O)NCCN2CCC3(CC2)C(=O)NCN3c2ccccc2)C1(C)C`: the remaining activity was 104%.

For the molecule `O=C(c1cnc2ccccc2c1)N1CC(N2CCC3(CC2)C(=O)NCN3c2ccccc2)C1`, the remaining activity is 106%.

Regarding `O=C(NCCN1CCC2(CC1)C(=O)NCN2c1ccc(Br)cc1)c1ccc(F)cc1`, the remaining activity was 78.5%.

As for `O=C(NCCN1CCC2(CC1)C(=O)NCN2c1cccc(F)c1)c1ccc(F)nc1`, the remaining activity is 117%. For `O=C(NCCN1CCC2(CC1)C(=O)N(Cc1ccccc1)c1ccccc12)c1ccc2ccccc2c1`, the remaining activity is 98.9%. Next, `CC(C)[C@@H](CN1CCC2(CC1)C(=O)NCN2c1ccccc1)NC(=O)c1cc2cc(F)ccc2[nH]1`: 6.9% (active); `O=C(NCCN1CCC2(CC1)C(=O)NCN2c1ccccc1)c1cccc(F)n1`: 138%; `C[C@@H](CN1CCC2(CC1)C(=O)NCN2c1ccccc1)NC(=O)c1ccc(F)c(F)c1`: 34.3% (active). Take `CCCCCC(=O)NCCN1CCC2(CC1)C(=O)NCN2c1cccc(F)c1`: the remaining activity is 109%. For `C[C@H](N)CN1CCC2(CC1)C(=O)NCN2c1ccccc1` (tested in a mixture with another compound), the remaining activity is 96.4%. Next, `O=C(NCCN1CCC2(CC1)C(=O)NCN2c1ccc(F)cc1)c1cc2ccccc2[nH]1`: 32.3% (active); `C[C@@H](CN1CCC2(CC1)C(=O)NCN2c1ccc(F)c(F)c1)NC(=O)c1cnc2ccccc2c1`: 5.04% (active); `O=C(CCc1ccc(F)cc1)NCCN1CCC2(CC1)C(=O)NCN2c1ccccc1`: 69.5%. With `O=C(NCCN1CCC2(CC1)C(=O)NCN2c1ccc(F)cc1)c1cnc2ccccc2c1` the figure was 60.5%; with `CCOC(=O)CCN1CCC2(CC1)C(=O)NCN2c1ccccc1`, 83.2%; with `O=C(Cc1ccccc1Br)NCCN1CCC2(CC1)C(=O)NCN2c1cccc(F)c1`, 100%. Next, `O=C(NCCN1CCC2(CC1)C(=O)NCN2c1ccc(F)c(F)c1)c1ccc2ccccc2c1`: 84.3%. For `O=C(NCCN1CCC2(CC1)C(=O)NCN2c1ccc(Cl)cc1)c1ccc(F)cc1`, the remaining activity was 123%. Next, `C[C@@H](CN1CCC2(CC1)C(=O)NCN2c1ccc(F)c(F)c1)NC(=O)c1cc2ccccc2[nH]1`: 0% (active); `CC(C)[C@@H](CN1CCC2(CC1)C(=O)NCN2c1ccccc1)NC(=O)c1cnc2ccccc2c1`: 18.3% (active); `O=C(NCCN1CCC2(CC1)C(=O)NCN2c1cccc(F)c1)c1c(F)cccc1F`: 80.5%.
